MPTP inh: blocks calcium-induced mitochondrial swelling; isolated mouse mitochondria, Ca2+ swelling absorbance, 30 min; inhibition, % at 10 µM; actives 1.4% (n = 360,000);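 active = inhibition of 50% or more, scaled per plate between neutral and stimulator controls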;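 note: 0% = DMSO wells given calcium and 100% = 1 mM EGTA wells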
CSC inhib: blocks cancer stem cells; AID 2717; cancer stem cell-like cells viability, luminescence; inhibition, % at 7.5 µM; actives 1.1% (n = 300,000); in the data active = inhibition above about 75%; inconclusive = no clear call, values can overlap the other calls; tested in HMLE shEcad cells
Mdm2-MdmX inh: human Mdm2/MdmX binding inhibition; actives 3% (n = 330,000); SaOS-2 split-luciferase Mdm2/MdmX complementation, luminescence; AID 485346; inhibition, % at 8 µM;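 active = inhibition of at least 50% at 8 µM in the primary screen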
Beta apoptosis: beta cell apoptosis inhibition; INS-1E cytokine-induced death, ATP luminescence, 48 h; percent of positive-control rescue, neutral wells zero; actives 0.8% (n = 300,000); protection from apoptosis, % (no concentration beside the values);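 active = Every replicate reaches about 75%, or at least half do and their mean reaches it too, limit read from the data; inconclusive = At least half of replicates reach the limit but their mean does not; inactive = Under half of replicates reach the limit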;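 note: 0% = cytokine-treated negative control wells and 100% = positive control rescue; higher means more ATP so stronger rescue from cytokine killing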
Calb FLC: affects C. albicans growth with fluconazole; C. albicans CaCi-2 (fluconazole-resistant clinical isolate) + fluconazole, Alamar Blue growth, 48 h; actives 0.57% (n = 300,000); growth inhibition, % (concentration not given with the values);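 active = growth inhibition above about 58% in most replicates, limit read from the data, passing the limit was not always enough; inconclusive = exactly half the replicates above a set limit; inactive = most replicates below a set limit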;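 note: all wells also contain fluconazole at 8 µg/ml as a sub-toxic cotreatment; 0% = median of DMSO wells and 100% = median of geldanamycin control wells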
Mdm2 MdmX conf: human Mdm2/MdmX binding inhibition, confirmed. shares compounds with Mdm2-MdmX inh. luminescent assay. inhibition, % at 8 µM. actives 55% (n = 10,000). AID 489028; in the data active = inhibition above about 40%
FLuc counter: counter-screen for Mdm2/MdmX inhibitors: full-length luciferase. SaOS-2 full-length luciferase counterscreen, luminescence. shares compounds with Mdm2-MdmX inh. actives 77% (n = 6,200). AID 504607. inhibition, % at 8 µM;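 active = mean inhibition at 8 µM reaching about 37%, which flags the compound as non-specific, limit read from the data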;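 note: p53-null SaOS-2 cells with luciferase driven by a doxycycline-inducible promoter; compound on cells about two nights before reading with doxycycline added after day one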
The depositor's hits bear a star; ! = not active in a repeat. An excerpt weighted towards active compounds, which were near 4.8% of everything screened.

`CCOC(=O)C1=CCN(S(=O)(=O)c2ccccc2F)C1c1ccccc1` (configuration not stated) gave MPTP inh 1.8.
`COc1ccc(F)cc1C(=O)C1CCCN(Cc2c[nH]c3ccccc23)C1` (configuration not stated) gave MPTP inh 3.8, CSC inhib 7.4, Mdm2-MdmX inh 52.8*, Beta apoptosis -2.8, Calb FLC inconclusive and Mdm2 MdmX conf 27.4.
For CCCCCn1c(=N)n(CC(O)COc2ccccc2OC)c2ccccc21 (configuration not stated) the results were MPTP inh 45.8, CSC inhib 3.7, Mdm2-MdmX inh 60.6*!, Beta apoptosis 21.1, Calb FLC 1.0 and Mdm2 MdmX conf 27.9.
COc1cc(Nc2ccn3nc(-c4ccc(F)cc4)cc3n2)cc(OC)c1OC was read as MPTP inh 1.2.
Screening CCOc1ccc(Oc2cc(NC(=O)c3ccco3)cc([N+](=O)[O-])c2)cc1 returned MPTP inh 24.1, CSC inhib 17.6 and Beta apoptosis 7.6.
For Cc1cc(C[n+]2cc(Cl)ccc2N)c2ncccc2c1 the results were MPTP inh 1.4, CSC inhib 4.9, Mdm2-MdmX inh 32.5, Beta apoptosis 1.6 and Calb FLC 15.2.
COc1ccc(-c2ccc3c(c2)S(=O)(=O)c2cccc(C(=O)NCCOc4ccccc4Cl)c2C3=O)cc1OC was read as MPTP inh 0.1, Mdm2-MdmX inh 95.3*, Beta apoptosis 91.0* and Mdm2 MdmX conf 27.9.
Screening COc1ccc(CC(N)c2csc(NC(=O)c3cc(C(C)(C)C)oc3C)n2)cc1 (configuration not stated) returned MPTP inh -0.3.
For COc1ccc(S(=O)(=O)N2CCCCCC2)cc1C(=O)N(C)Cc1ccc(C(C)(C)C)cc1 the results were MPTP inh 0.0, CSC inhib 12.7, Mdm2-MdmX inh 53.3*, Beta apoptosis 21.6, Calb FLC 3.6 and Mdm2 MdmX conf 11.5.
For Cc1ccc(NC(=O)c2cc3c(CO)cnc(C)c3oc2=Nc2cccc(C(N)=O)c2)cc1 the results were MPTP inh 1.7, CSC inhib 4.0, Mdm2-MdmX inh 77.6*, Beta apoptosis 3.2, Calb FLC -3.0, Mdm2 MdmX conf 63.9* and FLuc counter 48.3*.
Screening COC(=O)[C@@]12C[C@@H](CC(=O)NCc3ccc(OC)c(OC)c3)C(=O)N(Cc3ccco3)C1=CCC(C)(C)C2 returned MPTP inh 2.5.
CCOC(=O)c1sc(N)c(C(=O)Nc2ccccc2OC)c1C was read as MPTP inh 1.7, CSC inhib 59.3, Mdm2-MdmX inh 56.2*, Beta apoptosis 15.4, Calb FLC 15.8, Mdm2 MdmX conf 64.6* and FLuc counter 57.4*.
Screening CCOc1ccc(-n2c(SCC(=O)Nc3nccs3)nc3c(c2=O)SCC3)cc1 returned MPTP inh -2.0, CSC inhib 12.5, Mdm2-MdmX inh 58.9*, Beta apoptosis 17.3, Calb FLC -5.4 and Mdm2 MdmX conf 16.7.
Screening COC(=O)/C=C1\S/C(=N/NC(=O)c2ccccc2)NC1=O returned MPTP inh -0.8, CSC inhib -2.8, Mdm2-MdmX inh 14.8, Beta apoptosis -4.1 and Calb FLC 5.6.
For CC(=O)Nc1ccc(NC2=C(Cl)C(=O)c3ccccc3C2=O)cc1 the results were Mdm2-MdmX inh 100.3*, Calb FLC 37.1, Mdm2 MdmX conf 100.2* and FLuc counter 51.9*.
Screening O=C(NC(NC(=S)Nc1ccccc1C(=O)O)C(Cl)(Cl)Cl)c1ccccc1 (configuration not stated) returned MPTP inh 6.0, CSC inhib 0.9, Mdm2-MdmX inh -35.1, Beta apoptosis 1.7 and Calb FLC 7.7.
Cc1ccc(NC(=O)O/N=C/c2c(C)nn(C(C)(C)C)c2C)cc1Cl was read as MPTP inh 10.3, CSC inhib 1.4, Mdm2-MdmX inh 79.5*, Beta apoptosis -1.9, Calb FLC -6.5, Mdm2 MdmX conf 91.8* and FLuc counter 54.0*.
C=CCNC(=S)N/N=C/c1ccc(-c2cc(Cl)ccc2Cl)o1 was read as MPTP inh -1.5, CSC inhib 4.5, Mdm2-MdmX inh 68.3*, Beta apoptosis 6.1, Calb FLC -2.8 and Mdm2 MdmX conf 10.7.
CCN(CC)CCN(C(=O)c1cc2ccccc2cc1OC)c1nc2ccc(OC)cc2s1 was read as MPTP inh -0.6, CSC inhib 33.6, Mdm2-MdmX inh 51.3*, Beta apoptosis 6.3, Calb FLC 80.5* and Mdm2 MdmX conf 25.2.
`N#CC1=C2Sc3ccccc3N2CCCC1=O` gave MPTP inh -0.9, CSC inhib -3.0, Mdm2-MdmX inh -6.0, Beta apoptosis 2.0 and Calb FLC -3.8.
COc1cc(C(=O)OCC(=O)Nc2ccccc2C(=O)NC2CC2)c([N+](=O)[O-])cc1OC was read as MPTP inh -0.5, Mdm2-MdmX inh -1.6 and Beta apoptosis -0.8.
O=C(COc1ccccc1F)Nc1ccccc1C(=O)NC1CC1 was read as MPTP inh 1.2, Mdm2-MdmX inh -21.9 and Beta apoptosis 0.6.
`COc1cc2c(cc1NC(=O)Cc1ccc(C)cc1)oc1ccccc12` gave MPTP inh 5.6, CSC inhib 9.7, Mdm2-MdmX inh -92.0, Beta apoptosis 2.4 and Calb FLC 7.5.
`CCC(CC)NC(=O)Nc1ccc(F)cc1F` gave MPTP inh 1.8, CSC inhib -5.8, Mdm2-MdmX inh -18.5, Beta apoptosis 1.6 and Calb FLC -9.9.
For CC(C)COC(=O)N1CCCCC1c1cc(C(=O)Nc2ccc3c(c2)OCO3)no1 (configuration not stated) the results were MPTP inh -0.1.
Screening O=C(O)c1cccc(COc2ccccc2Cl)c1 returned MPTP inh -1.0, CSC inhib -8.0, Mdm2-MdmX inh 68.9*, Beta apoptosis 2.8, Calb FLC 3.6, Mdm2 MdmX conf 68.7* and FLuc counter 50.0*.
O=C(NC1CCCC1)c1nc(-c2c(F)cccc2F)oc1-c1ccccc1 was read as MPTP inh 4.0.
CCN(CC)c1ccc(/C=N/NC(=O)c2nnn(-c3nonc3N)c2C(C)C)c(O)c1 was read as MPTP inh -0.9, CSC inhib 10.2, Mdm2-MdmX inh 71.5*, Beta apoptosis 91.4*, Calb FLC inconclusive, Mdm2 MdmX conf 88.3* and FLuc counter 16.3.

High-throughput results: PubChem, several laboratories
